# The full data set covers some 7,900 targets. This sample favours those with a hit. About 0.6% of all pairs of compound and target were hits. Unmarked numbers belong to inactive results.
# Columns and labels:
# Experiment in all cases: log2 fold change, soluble protein after heating vs DMSO (PISA); higher = thermal stabilisation; K562 cells, 10 uM, 30 min; active = over 0.2 and 3.5 SD of the protein, either way, in both replicates (recomputed)
# [1] = compound: CS(=O)(=O)c1ccc(-c2cnc(N)c(C(=O)Nc3ccccc3)n2)cc1
# Method in brief: (§1)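 Values are thermal stability changes relative to control samples and are taken from duplicates. They are stated as log2 fold changes. Before quantification by TMTpro 16plex LC-MS/MS with equalised channel sums, K562 cells at 2×10^6 cells/mL were treated with 10 μM compound for 30 min, heated in aliquots for 3 min across 48°C-58°C, pooled, extracted in PBS with 0.5% NP-40 at 4°C, and centrifuged at 21,000xg for 90 min to give the soluble supernatant.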
# crizotinib = compound: C[C@@H](Oc1cc(-c2cnn(C3CCNCC3)c2)cnc1N)c1c(Cl)ccc(F)c1Cl [crizotinib]
# Method in brief: as §1
# [2] = compound: C[C@@H]1COCCN1C2=NC(=NC(=C2)C3(CC3)S(=O)(=O)C)C4=C5C=CNC5=CC=C4
# Method in brief: as §1
# [3] = compound: C[C@H](C1=CC=C(C=C1)C(=O)NC2=C3C=CNC3=NC=C2)N
# Method in brief: as §1
# duvelisib = compound: C[C@H](Nc1ncnc2nc[nH]c12)c1cc2cccc(Cl)c2c(=O)n1-c1ccccc1 [duvelisib]
# Method in brief: as §1
# gandotinib = compound: Cc1cc(Nc2cc(CN3CCOCC3)c3nc(C)c(Cc4ccc(Cl)cc4F)n3n2)n[nH]1 [gandotinib]
# Method in brief: as §1
# tozasertib = compound: Cc1cc(Nc2cc(N3CCN(C)CC3)nc(Sc3ccc(NC(=O)C4CC4)cc3)n2)n[nH]1 [tozasertib]
# Method in brief: as §1
# [4] = compound: Cc1cc(SCc2sc(-c3ccc(C(F)(F)F)cc3)nc2C)ccc1OCC(=O)O
# Method in brief: as §1
# doramapimod = compound: Cc1ccc(-n2nc(C(C)(C)C)cc2NC(=O)Nc2ccc(OCCN3CCOCC3)c3ccccc23)cc1 [doramapimod]
# Method in brief: as §1
# ispinesib = compound: Cc1ccc(C(=O)N(CCCN)[C@@H](c2nc3cc(Cl)ccc3c(=O)n2Cc2ccccc2)C(C)C)cc1 [ispinesib]
# Method in brief: as §1
# bafetinib = compound: Cc1ccc(NC(=O)c2ccc(CN3CC[C@H](N(C)C)C3)c(C(F)(F)F)c2)cc1Nc1nccc(-c2cncnc2)n1 [bafetinib]
# Method in brief: as §1
# [5] = compound: Cc1cccc(CC(=O)N2CCc3c2ccc(-c2cn(C)c4ncnc(N)c24)c3F)n1
# Method in brief: as §1
# nilotinib = compound: Cc1cn(-c2cc(NC(=O)c3ccc(C)c(Nc4nccc(-c5cccnc5)n4)c3)cc(C(F)(F)F)c2)cn1 [nilotinib]
# Method in brief: as §1
# [6] = compound: Cc1nc(Nc2n[nH]c3c2CN(C(=O)N[C@H](CN(C)C)c2ccccc2)C3(C)C)c2sccc2n1
# Method in brief: as §1
# dasatinib = compound: Cc1nc(Nc2ncc(C(=O)Nc3c(C)cccc3Cl)s2)cc(N2CCN(CCO)CC2)n1 [dasatinib]
# Method in brief: as §1
# [7] = compound: Cc1ncc(-c2ccnc(Nc3ccc(S(C)(=O)=O)cc3)n2)n1C(C)C
# Method in brief: as §1
# [8] = compound: Cn1cc(-c2ccc3c(c2)CCN3C(=O)Cc2cccc(C(F)(F)F)c2)c2c(N)ncnc21
# Method in brief: as §1
# [9] = compound: Cn1cc(-c2ccc3nnc(C(F)(F)c4ccc5ncccc5c4)n3n2)cn1
# Method in brief: as §1
# tipifarnib = compound: Cn1cncc1[C@@](N)(c1ccc(Cl)cc1)c1ccc2c(c1)c(-c1cccc(Cl)c1)cc(=O)n2C [tipifarnib]
# Method in brief: as §1
# mubritinib = compound: FC(F)(F)c1ccc(/C=C/c2nc(COc3ccc(CCCCn4ccnn4)cc3)co2)cc1 [mubritinib]
# Method in brief: as §1
# Sequence of UniProt Q86X95 (Q86X95 whole entry, looked up): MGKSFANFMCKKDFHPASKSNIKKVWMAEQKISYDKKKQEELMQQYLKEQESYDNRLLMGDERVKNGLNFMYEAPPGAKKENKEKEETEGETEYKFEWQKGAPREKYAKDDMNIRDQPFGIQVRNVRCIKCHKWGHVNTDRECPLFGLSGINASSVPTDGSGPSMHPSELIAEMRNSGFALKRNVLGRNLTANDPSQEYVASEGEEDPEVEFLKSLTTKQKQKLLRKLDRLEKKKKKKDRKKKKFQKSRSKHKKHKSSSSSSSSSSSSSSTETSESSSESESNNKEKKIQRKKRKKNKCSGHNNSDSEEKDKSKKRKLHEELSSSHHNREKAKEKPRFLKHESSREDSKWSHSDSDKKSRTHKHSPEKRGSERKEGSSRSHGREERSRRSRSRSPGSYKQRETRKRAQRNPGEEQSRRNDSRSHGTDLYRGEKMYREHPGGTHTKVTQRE
# Sequence of UniProt Q96G28 (Q96G28 whole entry, looked up): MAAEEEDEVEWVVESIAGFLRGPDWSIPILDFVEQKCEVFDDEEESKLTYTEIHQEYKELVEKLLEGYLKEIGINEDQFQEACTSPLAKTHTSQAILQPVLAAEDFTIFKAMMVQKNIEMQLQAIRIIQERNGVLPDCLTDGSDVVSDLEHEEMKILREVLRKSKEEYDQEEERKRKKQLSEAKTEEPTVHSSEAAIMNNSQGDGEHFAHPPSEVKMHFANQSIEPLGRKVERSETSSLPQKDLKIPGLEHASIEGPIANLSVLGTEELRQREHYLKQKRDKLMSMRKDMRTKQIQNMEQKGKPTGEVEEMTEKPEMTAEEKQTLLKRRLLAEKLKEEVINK
# Sequence of UniProt P42574 (P42574 whole entry, looked up): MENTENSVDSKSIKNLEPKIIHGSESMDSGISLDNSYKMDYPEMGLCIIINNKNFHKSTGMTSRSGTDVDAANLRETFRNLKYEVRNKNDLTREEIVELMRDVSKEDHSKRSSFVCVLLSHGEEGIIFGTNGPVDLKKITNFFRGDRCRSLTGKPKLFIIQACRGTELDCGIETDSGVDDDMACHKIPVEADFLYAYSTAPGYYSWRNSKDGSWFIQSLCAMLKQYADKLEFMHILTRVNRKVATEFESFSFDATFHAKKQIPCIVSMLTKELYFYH
# Sequence of UniProt Q10570 (Q10570 whole entry, looked up): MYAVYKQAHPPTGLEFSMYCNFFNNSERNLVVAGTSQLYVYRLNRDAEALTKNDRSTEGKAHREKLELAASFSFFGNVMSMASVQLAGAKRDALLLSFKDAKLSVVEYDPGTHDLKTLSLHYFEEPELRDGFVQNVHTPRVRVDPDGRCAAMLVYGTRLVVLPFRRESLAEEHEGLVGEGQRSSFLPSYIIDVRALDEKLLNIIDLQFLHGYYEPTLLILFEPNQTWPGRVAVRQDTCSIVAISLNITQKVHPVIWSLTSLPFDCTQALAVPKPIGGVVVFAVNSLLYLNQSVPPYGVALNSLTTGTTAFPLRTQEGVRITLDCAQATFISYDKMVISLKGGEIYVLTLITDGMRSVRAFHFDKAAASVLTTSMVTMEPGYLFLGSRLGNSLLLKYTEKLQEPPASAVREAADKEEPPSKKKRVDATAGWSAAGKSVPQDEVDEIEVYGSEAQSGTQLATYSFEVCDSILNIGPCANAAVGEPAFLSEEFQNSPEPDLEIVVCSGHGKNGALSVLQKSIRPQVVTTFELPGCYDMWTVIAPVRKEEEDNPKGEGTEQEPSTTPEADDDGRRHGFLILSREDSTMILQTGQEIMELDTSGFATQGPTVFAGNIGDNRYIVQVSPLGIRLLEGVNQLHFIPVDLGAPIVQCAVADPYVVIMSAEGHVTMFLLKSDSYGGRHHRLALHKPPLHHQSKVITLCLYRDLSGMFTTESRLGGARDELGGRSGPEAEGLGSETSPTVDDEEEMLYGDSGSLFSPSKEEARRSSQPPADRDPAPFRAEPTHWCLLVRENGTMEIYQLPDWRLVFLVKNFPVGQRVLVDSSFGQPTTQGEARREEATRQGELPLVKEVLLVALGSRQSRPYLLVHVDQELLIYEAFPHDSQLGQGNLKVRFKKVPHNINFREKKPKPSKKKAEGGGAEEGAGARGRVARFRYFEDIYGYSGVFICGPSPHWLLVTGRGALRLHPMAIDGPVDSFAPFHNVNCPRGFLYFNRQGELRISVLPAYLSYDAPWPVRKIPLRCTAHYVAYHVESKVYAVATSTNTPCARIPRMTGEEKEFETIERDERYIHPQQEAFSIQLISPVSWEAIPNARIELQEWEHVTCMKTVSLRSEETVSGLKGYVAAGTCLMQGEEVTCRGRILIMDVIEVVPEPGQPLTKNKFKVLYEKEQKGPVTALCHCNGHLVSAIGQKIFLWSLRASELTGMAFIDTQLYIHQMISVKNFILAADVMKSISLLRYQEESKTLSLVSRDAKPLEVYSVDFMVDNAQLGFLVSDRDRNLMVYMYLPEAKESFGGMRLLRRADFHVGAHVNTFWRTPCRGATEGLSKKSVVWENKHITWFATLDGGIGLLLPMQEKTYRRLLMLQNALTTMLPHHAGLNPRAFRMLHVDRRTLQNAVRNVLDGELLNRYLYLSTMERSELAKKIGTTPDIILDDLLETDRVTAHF
# Sequence of UniProt Q5RI15 (Q5RI15 whole entry, looked up): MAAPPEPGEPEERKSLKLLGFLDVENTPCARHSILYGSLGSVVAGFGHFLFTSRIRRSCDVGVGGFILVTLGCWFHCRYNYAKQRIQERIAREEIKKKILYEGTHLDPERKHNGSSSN
# Sequence of UniProt P06493 (P06493 whole entry, looked up): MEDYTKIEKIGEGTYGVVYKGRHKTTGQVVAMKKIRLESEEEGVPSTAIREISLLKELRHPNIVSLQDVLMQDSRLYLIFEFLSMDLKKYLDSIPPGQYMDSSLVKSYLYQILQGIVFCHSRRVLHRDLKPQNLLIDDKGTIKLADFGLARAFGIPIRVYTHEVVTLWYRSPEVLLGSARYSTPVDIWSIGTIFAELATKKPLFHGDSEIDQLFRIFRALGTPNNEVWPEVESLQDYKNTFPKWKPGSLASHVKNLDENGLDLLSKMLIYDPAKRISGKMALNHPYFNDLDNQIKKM
# Sequence of UniProt Q00535 (Q00535 whole entry, looked up): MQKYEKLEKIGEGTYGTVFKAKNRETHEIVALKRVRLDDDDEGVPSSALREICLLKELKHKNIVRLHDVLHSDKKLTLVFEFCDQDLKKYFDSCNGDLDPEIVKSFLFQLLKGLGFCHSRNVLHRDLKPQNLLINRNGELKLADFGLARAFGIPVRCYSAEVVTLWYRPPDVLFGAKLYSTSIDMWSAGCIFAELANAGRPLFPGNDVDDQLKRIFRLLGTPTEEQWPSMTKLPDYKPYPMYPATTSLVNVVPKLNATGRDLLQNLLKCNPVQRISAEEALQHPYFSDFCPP
Target,log2 fold change [1],log2 fold change (crizotinib),log2 fold change [2],log2 fold change [3],log2 fold change (duvelisib),log2 fold change (gandotinib),log2 fold change (tozasertib),log2 fold change [4],log2 fold change (doramapimod),log2 fold change (ispinesib),log2 fold change (bafetinib),log2 fold change [5],log2 fold change (nilotinib),log2 fold change [6],log2 fold change (dasatinib),log2 fold change [7],log2 fold change [8],log2 fold change [9],log2 fold change (tipifarnib),log2 fold change (mubritinib)
COX20 isoform 2 (UniProt Q5RI15),-0.043,0.063,-0.098,0.01,-0.017,-0.385,0.022,-0.001,-0.001,-0.017,-0.072,-0.241,0.017,0.012,0.049,0.009,-0.044,0.023,-0.069,-0.092
CDK1 (UniProt P06493),0.005,-0.128,-0.005,-0.019,0.021,-0.171,-0.057,0,-0.031,0.033,0.002,-0.022,0.022,-0.196,-0.092,-0.199,-0.067,-0.023,-0.019,0.083
CIR1 (UniProt Q86X95),-0.039,0.03,-0.187,0.544 (active),-0.114,0.295,0,0.015,0.092,-0.063,0.001,-0.091,,,0.079,,-0.131,-0.06,0.223,-0.113
CIT isoform 4 (UniProt O14578),-0.023,-0.077,-0.013,0.08,0.064,-0.001,0.093,-0.033,0.026,0.072,-0.01,0.07,-0.049,-0.065,-0.064,-0.03,0.006,-0.075,-0.009,0.031
CDK5 (UniProt Q00535),0.019,-0.076,0.037,-0.022,0.001,-0.003,-0.055,0.008,0.088,-0.033,-0.091,0.035,-0.055,-0.142,-0.078,-0.034,-0.033,-0.031,-0.054,-0.103
CPSF1 (UniProt Q10570),-0.015,-0.021,-0.185,0.048,0.064,-0.068,-0.032,0.161,0.09,0.036,0.026,-0.007,0.065,-0.002,-0.037,-0.014,-0.077,-0.14,0.026,-0.007
CFAP36 isoform 2 (UniProt Q96G28),-0.013,-0.201,0.078,-0.394 (active),0.133,-0.048,0.587 (active),-0.007,0.096,-0.053,0.022,-0.055,,,0.014,,-0.047,0.128,0.002,0
CASP3 (UniProt P42574),0.017,0.036,-0.059,-0.057,-0.025,-0.019,-0.036,-0.05,-0.022,-0.004,-0.031,-0.042,0.013,-0.012,0.002,-0.007,0.008,-0.022,-0.055,0.007
